The panel holds about 83,000 compounds, 20% with a hit somewhere; the sample as a whole holds those more often.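 Cell lines were cultured in 96-well plates, exposed to a single compound concentration, and assessed for percent growth 48 hours later.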 Values without a mark were called inactive. Active and inactive are the calls of the source. The calls were made as follows: active = growth percent below 10; inactive = the rest.
What was measured:
Experiment in all cases: NCI-60 one-dose screen, 48 h (100 = growth as untreated, 0 = no growth, -100 = all killed)
[1] = system: NCI-H522 lung; conditions: 10 µM unless noted
[2] = system: COLO 205 colon; conditions: 10 µM
[3] = system: SNB-19 CNS; conditions: 10 µM unless noted
[4] = system: U251 CNS; conditions: 10 µM unless noted
[5] = system: SK-MEL-2 melanoma; conditions: 10 µM unless noted
[6] = system: EKVX NSCLC; conditions: 10 µM unless noted
[7] = system: TK-10 renal; conditions: 10 µM unless noted
[8] = system: ACHN renal; conditions: 10 µM unless noted
[9] = system: CCRF-CEM leukemia; conditions: 10 µM unless noted
[10] = system: SR leukemia; conditions: 10 µM
[11] = system: IGROV1 ovarian; conditions: 10 µM
[12] = system: HS 578T breast; conditions: 10 µM unless noted
[13] = system: MDA-MB-435 melanoma; conditions: 10 µM unless noted
[14] = system: HOP-92 NSCLC; conditions: 10 µM unless noted
[15] = system: SK-MEL-5 melanoma; conditions: 10 µM unless noted
[16] = system: SN12C renal; conditions: 10 µM unless noted
[17] = system: HCT-116 colon; conditions: 10 µM unless noted
[18] = system: T-47D breast; conditions: 10 µM unless noted

Row | Compound | growth [1] | growth [2] | growth [3] | growth [4] | growth [5] | growth [6] | growth [7] | growth [8] | growth [9] | growth [10] | growth [11] | growth [12] | growth [13] | growth [14] | growth [15] | growth [16] | growth [17] | growth [18]
1 | [Br][Pb]([c]1ccccc1)([c]1ccccc1)[c]1ccccc1 | -92.3% (active) | -98.7% (active) | -93% (active) | -100% (active) | -96.6% (active) | -91.1% (active) | -100% (active) | -92.8% (active) | -21.5% (active) | -37.8% (active) | -50.9% (active) | -35.6% (active) | -98.6% (active) |  |  |  |  | 
2 | COC(=O)C[Se]C(=O)c1ccccc1OC(C)=O |  | 46.7% |  | 66.3% | 87.4% | 31.4% | 93.1% | 72% | 76.6% | 20.7% |  | 66.1% | 87.9% | 93.3% | 90.6% | 93.2% | 10.9% | 
3 | Cc1ccccc1O | 99% | 105% | 107% | 105% |  | 111% | 115% | 103% | 103% | 128% | 102% | 132% | 117% |  |  |  | 103% | 94.9%
4 | CC[CH2][Pb]([CH2]CC)([CH2]CC)[O]C(=O)C(F)(F)F |  | -72.5% (active) |  | -87.4% (active) | -87.7% (active) |  |  |  |  |  | -78.8% (active) | -10.4% (active) | -97.1% (active) |  | -98.3% (active) | -79.3% (active) | -95% (active) | -68.1% (active)
5 | C[C@]12CCc3sc(-c4ccc(Cl)cc4)nc3C1=CC[C@@H]1[C@@H]2CC[C@]2(C)C(=O)CC[C@@H]12 |  | 97.2% | 56.2% | 36.7% |  | 72.3% |  | 70.6% | 14.5% | 10.9% | 92.5% | 44.6% |  | 98.6% | 62.4% | 65.9% | 52.3% | 66.2%
6 | CC[C@H](C)[C@H](NC(=O)Nc1ccccc1)C(=O)N(C)[C@H](C[C@@H](OC(C)=O)c1nc(C(=O)N[C@@H](Cc2ccccc2)C[C@H](C)C(=O)OC)cs1)C(C)C | -44.6% (active) | -51.8% (active) | 45% | 7.23% (active) | -15% (active) | 33.2% |  | 25.1% | 9.52% (active) | 11.2% | 22.2% | 5.14% (active) |  |  | -70.3% (active) | 46.6% | 6.85% (active) | 
7 | O=C1NC(=O)C(=Cc2cn(Cc3ccccc3)c3ccccc23)C(=O)N1 | 102% | 18.3% |  |  | 105% | 63.7% | 28.8% | 92.7% | 98.1% | 71.4% |  | 78% | 91.4% | 79.3% |  | 88.8% | 86.1% | 55.9%
8 | CCCCCCCCCCCCOc1ccc(C(=O)Oc2ccc(CSP3(=O)OCC4OC(n5cnc6c(N)ncnc65)C(F)C4OP(=O)(O)OCC4OC(n5ccc(=O)[nH]c5=O)C(F)C4O3)cc2)cc1 (stereo not drawn) | 69.4% |  |  | 109% | 86.6% | 107% | 77.5% |  | 68.3% | 25.1% | 97% | 117% | 106% | 86.9% |  | 109% | 83.2% | 88.5%
9 | NC(=O)C(Br)CBr (stereo not drawn) | -81.7% (active) | -83.4% (active) | 80.1% | 26.9% | -85.3% (active) | -73.1% (active) |  | -76.2% (active) | -12.1% (active) |  |  | 51.1% |  | -83.7% (active) | 55.6% | 22% | -92.7% (active) | 1.22% (active)
10 | O=C(O)CC(Br)C(=O)CBr (stereo not drawn) |  | 109% | 104% | 99.2% |  |  | 98.9% | 99% |  | 113% |  | 104% | 108% |  | 106% | 107% | 100% | 103%
